Results filed as inconclusive are left out. Calls of active or inactive are those of the source. The calls were made as follows: active = hit-call score of the fitted dose curve at least 0.9, where 1 is the maximum; inconclusive = response in the unintended direction; inactive = score below 0.9.

The target of this experiment is Estrogen receptor (Homo sapiens) + Estrogen receptor beta (Homo sapiens) (UniProt P03372+Q92731). The experiment is described as follows: OT_ER_ERaERb_0480: Odyssey Thera (OT) 8-hour HEK293T Protein-Complementation Assay for Estrogen Receptor-alpha/-beta Heterodimer (AID 2283352). The procedure: OT_ER_ERaERb_0480 is a cell-based assay that uses HEK293T, a human kidney cell line, with measurements taken at 8 hours after chemical dosing in a 384-well plate.OT_ER_ERaERb_0480 is one of one assay component(s) measured or calculated from the OT_ER_ERaERb_0480 assay. It is designed to make measurements of protein fragment complementation, a form of binding reporter, as detected with fluorescence intensity signals by Protein-fragment Complementation technology.Data from the assay component OT_ER_ERaERb_0480 was analyzed into 1 assay endpoint. This assay endpoint, OT_ER_ERaERb_0480, was analyzed in the positive analysis fitting direction relative to DMSO as the negative control and baseline of activity. Using a type of binding reporter, measures of receptor for gain-of-signal activity can be used to understand the binding at the pathway-level as they relate to the gene ESR1 and ESR2. Furthermore, this assay endpoint can be referred to as a primary readout, because the performed assay has only produced 1 assay endpoint. To generalize the intended target to other relatable targets, this assay endpoint is annotated to the nuclear receptor intended target family, where the subfamily is steroidal.
Chain of Estrogen receptor (Homo sapiens) + Estrogen receptor beta (Homo sapiens) (P03372 whole entry, looked up, the tested form may be a part): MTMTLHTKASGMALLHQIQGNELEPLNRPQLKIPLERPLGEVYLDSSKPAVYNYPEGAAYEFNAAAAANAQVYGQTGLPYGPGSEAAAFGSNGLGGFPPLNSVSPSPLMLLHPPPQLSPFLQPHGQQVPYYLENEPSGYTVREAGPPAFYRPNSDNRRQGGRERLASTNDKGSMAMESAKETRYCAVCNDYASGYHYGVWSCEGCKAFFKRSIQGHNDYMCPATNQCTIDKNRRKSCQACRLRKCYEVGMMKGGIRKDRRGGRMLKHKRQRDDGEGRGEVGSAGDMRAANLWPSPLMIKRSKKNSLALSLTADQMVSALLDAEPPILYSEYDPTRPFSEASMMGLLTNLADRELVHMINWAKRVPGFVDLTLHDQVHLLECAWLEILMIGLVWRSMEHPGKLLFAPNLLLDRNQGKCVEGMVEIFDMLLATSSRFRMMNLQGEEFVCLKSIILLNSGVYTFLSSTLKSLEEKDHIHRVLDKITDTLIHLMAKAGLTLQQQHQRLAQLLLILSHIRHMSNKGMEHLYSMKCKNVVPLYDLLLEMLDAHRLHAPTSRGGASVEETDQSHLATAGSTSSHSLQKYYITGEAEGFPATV
Chain of Estrogen receptor (Homo sapiens) + Estrogen receptor beta (Homo sapiens) (Q92731 whole entry, looked up, the tested form may be a part): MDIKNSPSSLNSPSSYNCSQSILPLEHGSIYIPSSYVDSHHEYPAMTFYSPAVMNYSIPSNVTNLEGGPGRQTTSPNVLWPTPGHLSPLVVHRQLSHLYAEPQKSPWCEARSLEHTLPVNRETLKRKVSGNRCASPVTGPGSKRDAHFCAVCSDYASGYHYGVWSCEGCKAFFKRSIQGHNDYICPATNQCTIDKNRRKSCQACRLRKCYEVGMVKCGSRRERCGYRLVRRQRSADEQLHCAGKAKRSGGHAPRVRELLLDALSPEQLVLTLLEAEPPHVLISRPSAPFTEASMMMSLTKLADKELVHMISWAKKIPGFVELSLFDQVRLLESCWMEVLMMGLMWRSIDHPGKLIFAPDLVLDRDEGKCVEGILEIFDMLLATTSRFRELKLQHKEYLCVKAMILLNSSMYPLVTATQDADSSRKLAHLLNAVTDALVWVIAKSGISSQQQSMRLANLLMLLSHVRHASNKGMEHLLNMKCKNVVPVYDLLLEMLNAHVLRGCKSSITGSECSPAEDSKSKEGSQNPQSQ
Protein-fragment complementation assay, or PCA, is a method for the identification and quantification of protein-protein interactions. In the PCA, the proteins of interest ("bait" and "prey") are each covalently linked to fragments of a third protein (e.g. DHFR, which acts as a "reporter"). Interaction between the bait and the prey proteins brings the fragments of the reporter protein in close proximity to allow them to form a functional reporter protein whose activity can be measured. […] Fluorescent signal in the basal state of the assay is very low and is primarily punctuate and cytoplasmic. Modulation of this assay is quantified as an increase in mean fluorescence intensity in the nucleus (for agonists) or in the nucleus and cytoplasm (antagonists) relative to vehicle controls, and can be quantified on a high content imaging device or a laser scanning cytometer. The latter instrument is favored for this assay because of the rapid mode of data acquisition, the ability to acquire data from the entire cell population in a well (as opposed to a fraction of the well on the high content devices) and the larger dynamic range typically achieved with this instrument. To assess sensitivity of the ER alpha/ER beta LBD assay to ligand, cells were treated with the ER agonist 17- beta-estradiol (E2) in 10-point concentration- response format for 8 hours and monitored response on a laser scanning plate cytometer (Acumen eX3; TTP Lab Tech).
As to `Cn1cnc([N+](=O)[O-])c1Sc1ncnc2nc[nH]c12`, the outcome was inactive.

For the compound `COc1cccc(-c2ccc(/C=C\CN3CCCCCC3)cc2Cl)c1`, the outcome was inactive. As for `CCCCCCCCO`, the entry is “inactive”. As for `COC(=O)c1c(Cl)c(Cl)c(C(=O)OC)c(Cl)c1Cl`, the entry is “inactive”; as for `C=CCCCCCCCCC(=O)O`, “inactive”. The same measure for `O=c1n(CC2CO2)c(=O)n(CC2CO2)c(=O)n1CC1CO1` (stereo not given): “inactive”; for `O=P(OC(CCl)CCl)(OC(CCl)CCl)OC(CCl)CCl`: “inactive”; for `CCn1nc(Cc2ccccc2)cc1C1CCN(C[C@H]2C[C@H](N(C)[C@@H](C(=O)O)C(C)C)C[C@@H]2c2cccc(F)c2)CC1`: “inactive”. For the compound `Cc1ccc(N)cc1O`, the result was inactive. The same measure for `CC(C)CCO`: “inactive”. The same measure for `C=CC(=C)CCC=C(C)C`: “inactive”; for `Cn1c(=O)cc(Oc2ccc(F)cc2F)c2cnc(NCC(C)(C)O)nc21`: “inactive”.

Regarding `CC[C@H](C)C(=O)O[C@H]1C[C@@H](C)C=C2C=C[C@H](C)[C@H](CC[C@@H]3C[C@@H](O)CC(=O)O3)[C@H]21`, the outcome was inactive. As for `CCC(C)(C)C(=O)O[C@H]1C[C@@H](C)C=C2C=C[C@H](C)[C@H](CC[C@@H]3C[C@@H](O)CC(=O)O3)[C@H]21`, the entry is “inactive”. As for `COc1ccc2sc(C(=O)Nc3nnn[nH]3)c(OC(C)C)c2c1`, the entry is “inactive”; as for `COC(=O)CC(=O)OC`, “inactive”. As for `CCCC(=O)OCC`, the entry is “inactive”. On to `CC(C)=CCCC(C)=CC=O`, for which the result was inactive.

With `COC(=O)c1ccccc1O`, the result was inactive. On to `O=C(NS(=O)(=O)/C=C/c1ccccc1)c1ccc(F)cc1Cl`, for which the outcome was inactive.

The record behind these values is PubChem BioAssay (EPA / NIEHS).
